Source: PubChem
Hits are enriched below; roughly 21% of the tested compounds scored in any of these assays.
D3 antag = antagonists of human D3 dopamine receptor | P35462 | D3R cells, DiscoveRx beta-arrestin luminescence, antagonist mode; stronger effect = lower value | max response, negative = inhibition, % | 360,000 compounds, 2.5% hits | AID 652054; in the data active = max response below about -50%; inconclusive = no clear call, values can overlap the other calls; also: % is scaled to controls: 0 for no effect and ±100 for the full control effect
Target sequence (P35462 whole entry, looked up): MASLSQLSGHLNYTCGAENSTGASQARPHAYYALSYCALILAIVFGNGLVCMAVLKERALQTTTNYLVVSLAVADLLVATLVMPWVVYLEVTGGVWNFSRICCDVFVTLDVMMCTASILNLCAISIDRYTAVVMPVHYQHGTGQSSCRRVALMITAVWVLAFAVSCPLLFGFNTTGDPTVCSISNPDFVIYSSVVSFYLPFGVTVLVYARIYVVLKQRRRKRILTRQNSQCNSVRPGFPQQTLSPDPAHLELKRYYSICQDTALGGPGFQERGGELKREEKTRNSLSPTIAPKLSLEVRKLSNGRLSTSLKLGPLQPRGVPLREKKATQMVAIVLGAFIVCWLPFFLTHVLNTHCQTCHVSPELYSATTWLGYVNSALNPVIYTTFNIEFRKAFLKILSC
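Cells expressing the human receptor were seeded at 1500 cells/well, incubated overnight at 37 degrees C in 5% CO2, then exposed to library compounds with dopamine controls for 90 minutes at 37 degrees C before luminescent detection.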
DRD3 agonist = D3 dopamine receptor (human) agonism; D3R DiscoveRx beta-arrestin cells, luminescence, 90 min; max activation, %; 410,000 compounds, 0.58% hits; AID 652048; in the data active = max activation above about 30%; also: 0% is about no effect
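Agonist-mode cell screen: cells plated at 1500/well and incubated overnight at 37 °C, then exposed to library compounds for 90 min at 37 °C. Detection reagent was added for 30–60 min at room temperature, and luminescence was read.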
IL-1B inflam inh = inhibitors of inflammasome signaling (IL-1 beta secretion) | THP-1 LPS/ATP IL-1B secretion, AlphaLISA, 16 h; stronger effect = lower value | 360,000 compounds, 4.7% hits | AID 743279 | activity change, % at 57.5 µM; in the data active = activity change below about -50%; inconclusive = mostly about -30% to -49%; also: % is scaled to controls: 0 for no effect and ±100 for the full control effect
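Secreted IL-1B measured by AlphaLISA bead assay after 16 h compound exposure of THP-1 cells; compounds (final up to 57.5 uM) added 1 h before LPS (250 ng/mL) and ATP (1.25 mM) stimulation; lower signal means less secretion.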
ClpP mod = qHTS Assay for Activators of ClpP; AID 651965, 2013; ATP-dependent Clp protease proteolytic subunit (Bacillus subtilis (strain 168)), P80244; Potency, µM (titrated, usually from 57.5 µM), for inactives: at the top dose activity change, negative = active; purified B. subtilis ClpP, FRET peptide cleavage, 20 min; 340,000 compounds, 1.9% hits; active = well fitted falling curve with a large enough effect; inconclusive = small, poorly fitted or top-dose-only effect; inactive = no such curve, though single readings can be large or run the other way; also: potency is read from the fitted curve at half-maximal effect; the source files actives as falling curves though it sought activators and does not explain the sign; nearly all actives have a fitted effect of over 65% in size
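Buffer: 100 mM Tris/HCl pH8, 100 mM KCl, 0.05% low protease BSA, 2.5% glycerol, 0.01% Tween-20. ClpP 10 microg/mL final; 20 min RT; delta FRET normalized to ADEP and DMSO controls.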
DT40 TDP1 no CPT = qHTS for Inhibitors of human tyrosyl-DNA phosphodiesterase 1 (TDP1): qHTS in cells in absence of CPT | DT40 Tdp1-/- hTDP1 cells, no CPT, ATP luminescence, 48 h | Potency, µM (titrated, usually from 46.2 µM), for the others: at the highest dose activity change, negative = growth inhibition, actives largely listed as inhibitors | 420,000 compounds, 15% hits | AID 686978, 2013; also: potency is read from the fitted curve at half-maximal effect; % is scaled to controls: 0 for no effect and ±100 for the full control effect; nearly all actives have a fitted effect of over 55% in size
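Camptothecin absent (DMSO only). Human TDP1-complemented DT40 knockout cells, 400 cells/well, 37 °C for minimum 48 hr; ATP measured via CellTiter-Glo, 30 min dark incubation, luminescence.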
DT40 TDP1 CPT = growth inhibition of DT40 Tdp1-/-;hTDP1 cells with camptothecin (screen for TDP1 inhibitors) | Potency, µM (series often up to 46.2 µM), for the others: at the top dose activity change, negative = growth inhibition, hits mostly inhibitors | 420,000 compounds, 12% hits | chicken DT40 Tdp1-/-;hTDP1 cells + 20 nM CPT, ATP luminescence, 48 h; also: potency is read from the fitted curve at half-maximal effect; % is scaled to controls: 0 for no effect and ±100 for the full control effect; nearly all actives have a fitted effect of over 55% in size
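Chicken DT40 Tdp1-/- cells complemented with human TDP1, 400 cells/well, exposed to compounds plus 20 nM camptothecin for at least 48 h at 37 C; viability read as ATP content by CellTiter-Glo luminescence.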
The depositor's hits bear a star; u = inconclusive; x = no result given; [ ] = another dose, or the depositor's remark. Unless noted, calls follow the shape of the dose curve; as a rule, active = well fitted inhibition curve with a large enough effect; inconclusive = small, poorly fitted or top-dose-only effect; inactive = flat fitted curve, though single readings scatter.

SMILES | D3 antag | DRD3 agonist | IL-1B inflam inh | ClpP mod | DT40 TDP1 no CPT | DT40 TDP1 CPT
O=C1C2CCCN2C(c2ccc(F)cc2)N1c1ccc(Cl)cc1 (stereo not drawn) | 4 | 3 | -15 | -3% | -16% | 6%
CCN1C(=NCC(C)C)N[C@@H](c2cccc(F)c2)C(C(=O)OC)=C1C | -7 | 0 | -16 | -2% | -16% | -24%
CCc1cc(C(=O)O)c(NC(=O)c2cc(OC)c(OC)c(OC)c2)s1 | -3 | -4 | 6 | x | 9% | 3%
CC(C)C[C@@H](CN1CCCC1CN1C(=S)NC[C@@H]1Cc1ccccc1)N1C[C@H](Cc2ccc(O)cc2)N(CCc2ccccc2)C1=S (stereo partly drawn) | -16 | -6 | 9 | -2% | u | 18µM*
COCCn1c(C)cc(/C=N/NC(=O)c2cccnc2)c1C | -2 | -1 | 31 | x | -10% | 0%
CCc1noc(C)c1C(=O)OCC(=O)Nc1ccc(F)cc1Cl | -17 | -3 | -26 | -4% | u | 3%
Cc1nc(SCC(=O)N2CCOCC2)c2c(C)c(C)sc2n1 | 3 | 8 | 11 | x | -16% | 4%
Cc1ccc(C(=O)c2cc([N+](=O)[O-])ccc2N2CCN(C)CC2)cc1 | -19 | -22 | 1 | 1% | 5.8µM* | 5.8µM*
Cc1ccc(/C=C(\C#N)c2nn(-c3ccccc3)c(N)c2C#N)cc1 | u | 2 | u | -12% | 15µM* | u
Cc1ccc2oc(=O)c3cc(C(=O)NCCN4CCc5ccccc5C4)sc3c2c1 | u | -12 | -28 | u | u | u
COc1cccc(C=Nc2ccc(N3CCOCC3)cc2)c1O | -10 | 7 | 19 | 1% | u | 8%
Cc1ccc(Nc2c([N+](=O)[O-])cc(C(=O)N3CC(=O)Nc4ccccc43)cc2[N+](=O)[O-])c(C)c1 | u | -3 | -11 | 0% | u | 15µM*
COc1ccc(C(=O)NCC2(c3ccccc3)CCCC2)c(OC)c1 | 6 | -3 | 25 | -2% | 6.5µM* | 9.2µM*
O=[N+]([O-])c1ccccc1S(=O)(=O)NCCC1=CCCCC1 | u | -7 | -26 | -1% | 21µM* | 18µM*
CCCCNC(=O)C[C@@H]1C[C@@]2(C(=O)OCC)CCC=C2N(Cc2ccc3c(c2)OCO3)C1=O | 7 | 7 | 2 | 1% | u | u
CCOC(=O)c1cc(-c2ccccc2)sc1NC(=O)c1ccc(OC)c(OC)c1 | -1 | 2 | -3 | -2% | u | 13µM*
CC(NC(=S)NC(=O)c1ccccc1)c1ccccc1 (stereo not drawn) | -12 | 6 | -23 | -1% | -24% | 0%
O=C(Cn1cnc2cc([N+](=O)[O-])ccc2c1=O)NCc1ccc(Cl)cc1 | -11 | -2 | 0 | x | u | -3%
CC(=O)c1ccc(S(=O)(=O)N(C)CCCC(=O)N(C)Cc2c(F)cccc2Cl)cc1 | 13 | 6 | -2 | x | u | u
COc1ccc([C@H]2CC(=O)C=C(c3cc4ccccc4s3)C2)cc1OC | 51 | 32* | u | -2% | u | u
CCN(C(=O)CSc1nc2ccccc2c(=O)n1-c1cccc(C)c1)C1CCS(=O)(=O)C1 (stereo not drawn) | 11 | 3 | -23 | x | u | 16µM*
O=C(NCc1ccco1)C1CCN(C(=O)c2cc3sccc3n2Cc2ccc(Cl)cc2)CC1 | 8 | 1 | -87* | -2% | u | 18µM*
O=C(Nc1cccc(S(=O)(=O)N2CCCCC2)c1)C1CCC1 | -12 | -1 | 3 | 2% | -13% | -17%
CN1C(=O)c2ccccc2N(C)C1c1ccc(F)cc1 (stereo not drawn) | 19 | 22 | 5 | 0% | -18% | -4%
COc1cc(CC(=O)NCC2COc3ccccc3O2)cc(OC)c1OC (stereo not drawn) | 11 | 4 | 0 | x | -7% | -11%
CC(C)(C)N=C1NN=C(c2cc3ccccc3o2)CS1 | 9 | 1 | -20 | -3% | 23µM* | u
